In PubChem BioAssay (NCI) one finds growth data, which are given here for 18 molecules.

Structures are written as SMILES. Compounds without any hit were thinned out: in the full panel of roughly 83,000, 20% have a hit.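 Assay: single dose, 48 h. Readout: percent growth (0 = no net growth; negative = cell death). Active: <10.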 A number with no mark means an inactive call. Calls of active or inactive are those of the source.

Holding throughout (experiment): NCI-60 one-dose screen, 48 h (100 = growth as untreated, 0 = no growth, -100 = all killed)
What all share (details): 10 µM unless noted

The test system of assay [1] is SR leukemia.
Assay [2] deals with OVCAR-8 ovarian.
Assay [3] deals with OVCAR-5 ovarian.
Assay [4] has as its system OVCAR-4 ovarian.
The test system of assay [5] is SK-OV-3 ovarian.
The subject of assay [6] is OVCAR-3 ovarian.
Assay [7] deals with HS 578T breast.
For assay [8], the system named is NCI/ADR-RES ovarian.
For assay [9], the system named is T-47D breast.
Assay [10] concerns BT-549 breast.
Assay [11] deals with MDA-MB-435 melanoma.
In assay [12] the test system is SW-620 colon.
Assay [13] deals with MCF7 breast.
For assay [14], the system named is HCT-116 colon.
The test system of assay [15] is HCC-2998 colon.
For assay [16], the system named is KM12 colon.
Assay [17] relates to IGROV1 ovarian.
The subject of assay [18] is RPMI-8226 leukemia.

For `C=CCn1c(C)nc2ccc(Nc3nc(Nc4ccc(F)cc4)nc4ccccc34)cc21`, the growth in assay [1] was 22.4%; in [2], 33.4%; in [3] it was 81.3%; in assay [4], 48.3%; in assay [5], 98.6%; in assay [6], 51.2%. Further, the growth was 54.4% in assay [7]; 38.4% in [8]; 35% in assay [9]; 59.2% in [10]; 57.1% in assay [11]; 46.1% in assay [12]. For the same molecule, the growth in assay [13] is 26.1%; in assay [14], 26.9%; in assay [15], 80.6%; in [16] it was 36.6%.

Turning to `COC1=CC(c2ccc[nH]2)=N/C1=C\c1[nH]c(C)c(CCCn2cc(CCCCCCCCC[C@@H]3Cc4cc(O)ccc4C4CC[C@]5(C)[C@@H](O)CC[C@H]5C43)nn2)c1C` (stereo partly drawn), the growth was 66.7% in assay [1]; 70.4% in [2]; 32% in assay [3]; 84% in assay [5]; 78.1% in [17]; 63.2% in assay [6]. Besides, the growth in assay [7] is 55.7%; in assay [8], 69.5%; in assay [9], 38.4%; in [10], 67.6%; in [11], 72.4%; in [12], 44.8%. Also, the growth is 16.4% in assay [13], 37.3% in assay [14], 36.4% in [15] and 16.2% in assay [16].

`COc1cc(-c2cc(/C=C3\CCCCC3=O)[nH]n2)cc(OC)c1OC`: the growth in assay [1] is 49.2%; in [2], 102%; in assay [3], 103%; in assay [4] it was 95%; in [5], 128%; in [6], 104%. Besides, the growth in assay [7] was 99.4%; in [8] it was 103%; in assay [9] it was 90.1%; in assay [10], 99.7%; in assay [11] it was 102%; in [12], 101%. Besides, the growth is 92.5% in [13], 89% in assay [14], 106% in assay [15] and 94.4% in [16].

As for `O=S(=O)(NCCCNc1nccc(-c2c(-c3ccccc3)nc3sccn23)n1)c1ccc(F)cc1`, the growth in assay [1] is 34.6%; in [2] it was 26.2%; in assay [3], 111%; in assay [4], 36.2%; in assay [5], 59.1%; in [17], 32.9%. In addition, the growth was 49.6% in [6]; 72% in assay [7]; 22.4% in assay [8]; 7.39% (active) in assay [9]; 54.3% in assay [10]; 16.5% in assay [11]. The growth in [12] is 53.8%; in assay [14] it was 25.9%; in [15] it was 86.4%; in assay [16], 39.4%.

With `O=C1Nc2cc(Cl)ccc2Oc2cc(Oc3ccccc3)ccc21`, the growth in assay [1] is 20.7%; in assay [2] it was 88%; in [3], 83%; in [4], 71.5%; in assay [5] it was 47.4%; in [17] it was 63.3%. Also, the growth in assay [6] was 27.6%; in [7], 43.3%; in assay [8] it was 18.9%; in assay [9], 48.5%; in assay [10], 56.4%; in assay [11], -3.81% (active). Further, the growth was 16.6% in [12], 27.8% in [14], 60.6% in assay [15] and 20% in assay [16].

With `COc1ccc(-n2cnc3c(sc4ncc(Cl)cc43)c2=O)cc1`, the growth in assay [1] is 71.2%; in [2], 87.9%; in [3], 98.6%; in assay [4], 101%; in assay [5], 84.8%; in assay [17] it was 65.7%. In addition, the growth in assay [6] was 53.8%; in assay [9], 86.1%; in [10] it was 94.9%; in [11] it was 77.4%; in assay [12], 98.3%; in assay [13], 101%. In addition, the growth is 54.5% in [14], 116% in [15] and 55.1% in [16].

As for `Clc1ccc2c(c1)NC1(CCSc3ccccc31)n1nccc1-2` (stereo not drawn), the growth in [1] is 91.6%; in assay [2], 100%; in [3], 92.6%; in [4], 103%; in assay [5] it was 111%; in assay [6], 94.6%. Moreover, the growth is 110% in assay [7]; 98.6% in assay [8]; 101% in [9]; 97.4% in assay [10]; 110% in assay [11]; 102% in assay [12]. Besides, the growth is 102% in assay [13], 89.4% in assay [14], 97.3% in [15] and 102% in assay [16].

With `c1ccc2nc(-c3ccc4ccccc4n3)ccc2c1`, the growth is 86.8% in [1]; 98.6% in assay [2]; 97.2% in [3]; 92.3% in assay [4]; 90.1% in assay [5]; 79.5% in assay [17]. Moreover, the growth in [6] is 97.4%; in assay [7], 105%; in assay [8], 99.7%; in [10], 93.7%; in assay [11] it was 91.9%; in assay [12], 100%. Moreover, the growth is 88.7% in assay [14], 101% in [15] and 90.4% in assay [16].

For `CCCCC[C@@H]1Cc2cc(O)c(C(=O)O)c3c2[C@H](C[C@@]2(CCCO2)O3)O1`, the growth was 64.4% in [1]; 101% in assay [2]; 104% in assay [3]; 94.2% in assay [4]; 113% in assay [5]; -4.39% (active) in [17]. Besides, the growth in assay [6] was 107%; in assay [7] it was 122%; in [8], 96.1%; in [9], 108%; in assay [10], 115%; in [11] it was 97.2%. Moreover, the growth in [12] was 111%; in assay [13], 102%; in [14], 100%; in [15] it was 95.9%; in [16], 118%.

For the molecule `NC(C(=O)O)C(O)c1ccc(OCc2ccccc2)c(OCc2ccccc2)c1` (stereo not drawn), the growth was 92.3% in assay [1]; 99.6% in [2]; 101% in [3]; 107% in assay [4]; 103% in assay [5]; 106% in [6]. The growth is 93.4% in assay [7]; 93.3% in assay [8]; 88.1% in [9]; 95% in [10]; 102% in assay [11]; 97% in [12]. For the same molecule, the growth in assay [13] is 87.3%; in assay [14], 101%; in assay [15] it was 115%; in assay [16] it was 100%.

Turning to `CC(=O)OC[Si](C)(C)c1ccccc1`, the growth in assay [18] is 110%; in assay [2], 101%; in assay [3], 108%; in assay [4], 103%; in assay [5], 103%; in [17] it was 114%. The growth in assay [6] is 112%; in assay [7], 103%; in assay [8], 112%; in assay [9], 105%; in assay [10], 107%; in [11] it was 99.1%. Further, the growth was 101% in [12]; 107% in assay [13]; 99.9% in [14]; 122% in assay [15]; 110% in assay [16].

Regarding `COC(=O)CCCCN=Cc1c(O)c(O)c(C(C)C)c2cc(C)c(-c3c(C)cc4c(C(C)C)c(O)c(O)c(C=NCCCCC(=O)OC)c4c3O)c(O)c12`, the growth in assay [18] was 17.7%; in assay [2] it was 16.4%; in assay [3], 17.8%; in assay [4], 13.7%; in assay [5], 40.1%; in assay [17], 26.4%. Also, the growth in [6] was 14.3%; in [7] it was 9.48% (active); in assay [8] it was 52.8%; in [9], 24.9%; in [10], 28.2%; in assay [11], 25.7%. In addition, the growth in assay [12] is 17%; in [13], 9.71% (active); in assay [14], 14.9%; in [15], 29.7%; in [16], 16.1%.

For the molecule `COC(=O)CCCCCCN=Cc1c(O)c(O)c(C(C)C)c2cc(C)c(-c3c(C)cc4c(C(C)C)c(O)c(O)c(C=NCCCCCCC(=O)OC)c4c3O)c(O)c12`, the growth in [18] was 13.2%; in [2], 18.6%; in [3], 21.7%; in [4], 27.7%; in assay [5], 64.8%; in assay [17], 29.3%. The growth in [6] was 21.8%; in assay [7], 20.2%; in [8], 69.1%; in assay [9], 20.6%; in [10], 38.6%; in assay [11], 17.2%. Further, the growth in assay [12] is 17.9%; in assay [13], 7.98% (active); in assay [14] it was 8.17% (active); in assay [15] it was 32.6%; in assay [16] it was 18.2%.

On to `O=C(COc1ccccc1)N1N=C(c2ccc(Cl)cc2)CC1c1c[nH]c2ccccc12` (stereo not drawn), for which the growth in assay [1] was 10.8%; in assay [2], 70.4%; in assay [3], 112%; in assay [5] it was 81.4%; in assay [17], 30.2%; in assay [6] it was 77.9%. Moreover, the growth was 93.7% in [7]; 83% in [8]; 51.4% in assay [9]; 71.3% in assay [10]; 93.8% in assay [11]; 54.5% in [12]. For the same molecule, the growth in assay [13] was 39.7%; in assay [14] it was 68.5%; in assay [15] it was 103%; in [16], 74.1%.

With `CN1CCN(c2ccc3cc(-c4nc5ccccc5[nH]4)c(=O)oc3c2)CC1`, the growth in [18] was 64.5%; in assay [2], 94.7%; in [3], 102%; in [4], 70.3%; in assay [5], 101%; in [17], 79.9%. The growth is 97.2% in [6]; 96.1% in assay [7]; 86.9% in assay [8]; 76.9% in [9]; 87.7% in assay [10]; 99.5% in assay [11]. Besides, the growth in [12] was 107%; in assay [13], 73.6%; in assay [14], 81.9%; in [15] it was 114%; in [16], 90%.

Turning to `COc1ccc(-n2c(C)cc(-c3ccccc3)c2C)cc1`, the growth in assay [18] is 14.9%; in [2], 51.6%; in assay [3], 63.8%; in assay [4], 38%; in assay [5] it was 83.2%; in assay [17], 72%. For the same molecule, the growth in [6] was 75.5%; in assay [7], 74.1%; in assay [8], 40.2%; in assay [9], 27.5%; in assay [10], 47%; in assay [11] it was 12.1%. For the same molecule, the growth in assay [12] was 41.2%; in [13] it was 28%; in assay [14] it was 21%; in assay [15], 35.1%; in assay [16], 37.7%.

Take `COc1cc(Cn2c(-c3nonc3N)nc3ccccc32)ccc1C`: the growth in assay [18] is 19.2%; in [2], 31.6%; in [3], 34%; in assay [4], 62.6%; in assay [5], 29.9%; in assay [17], 47.6%. Further, the growth in assay [6] is -34.7% (active); in assay [7], 22.5%; in [8], 21.2%; in assay [9], 37.2%; in [10], 66.9%; in [11], -30.6% (active). Moreover, the growth in [12] was 31.2%; in assay [13], 20.7%; in [14], 20.3%; in assay [15], 23.5%.

Regarding `CCOC(=O)/C=C\C(=O)NC(N)=O`, the growth was 98.5% in assay [18]; 104% in assay [2]; 113% in assay [3]; 120% in assay [4]; 95.9% in assay [5]; 104% in [17]. Further, the growth was 110% in assay [6]; 102% in assay [7]; 106% in assay [8]; 89.1% in assay [9]; 100% in assay [10]; 106% in assay [11]. Also, the growth in assay [12] is 107%; in assay [13] it was 96.3%; in assay [14] it was 86.4%; in assay [15], 95.2%; in [16] it was 106%.
